NPR1 antag – antagonists of human natriuretic peptide receptor Npr1 | HEK293 hNpr1 GloSensor cGMP, ANP-stimulated luminescence | 76,000 compounds, 1.6% hits | Potency, µM (series often up to 46.3 µM), for inactives: at the highest dose activity change, negative = inhibition, actives largely listed as inhibitors | AID 1347048; calls by dose curve; also: nearly all actives have a fitted effect of over 60% in size
Target sequence (P16066 whole entry, looked up): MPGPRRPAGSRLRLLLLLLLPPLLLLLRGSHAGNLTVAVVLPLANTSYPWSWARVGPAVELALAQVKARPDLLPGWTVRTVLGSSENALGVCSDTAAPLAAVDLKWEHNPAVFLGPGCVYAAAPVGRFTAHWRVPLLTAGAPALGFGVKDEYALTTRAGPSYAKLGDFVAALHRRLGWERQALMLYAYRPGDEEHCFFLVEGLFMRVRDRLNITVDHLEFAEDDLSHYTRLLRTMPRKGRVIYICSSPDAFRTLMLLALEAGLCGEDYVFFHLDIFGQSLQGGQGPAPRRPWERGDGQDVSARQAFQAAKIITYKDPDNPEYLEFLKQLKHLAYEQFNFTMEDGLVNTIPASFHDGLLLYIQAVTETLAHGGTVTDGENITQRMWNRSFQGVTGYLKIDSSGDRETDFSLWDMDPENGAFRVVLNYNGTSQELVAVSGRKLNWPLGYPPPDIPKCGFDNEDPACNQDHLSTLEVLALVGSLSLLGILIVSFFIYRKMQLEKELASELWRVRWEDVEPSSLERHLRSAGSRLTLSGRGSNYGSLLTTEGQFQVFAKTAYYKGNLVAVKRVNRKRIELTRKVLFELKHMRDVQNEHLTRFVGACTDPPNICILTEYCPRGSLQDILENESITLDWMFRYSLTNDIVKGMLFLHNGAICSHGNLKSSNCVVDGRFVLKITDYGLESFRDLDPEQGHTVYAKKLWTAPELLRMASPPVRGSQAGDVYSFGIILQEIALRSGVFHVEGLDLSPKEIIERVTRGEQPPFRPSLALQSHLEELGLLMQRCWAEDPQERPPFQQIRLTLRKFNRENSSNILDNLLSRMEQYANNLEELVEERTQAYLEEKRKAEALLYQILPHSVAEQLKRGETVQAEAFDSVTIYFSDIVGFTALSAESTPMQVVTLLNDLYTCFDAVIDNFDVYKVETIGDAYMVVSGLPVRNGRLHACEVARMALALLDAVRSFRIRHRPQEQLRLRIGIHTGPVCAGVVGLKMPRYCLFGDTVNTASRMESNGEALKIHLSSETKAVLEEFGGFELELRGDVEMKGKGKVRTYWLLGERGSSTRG
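HEK293 cells stably expressing human Npr1 and cGMP GloSensor pGS-40F, loaded 2 h with 2% GloSensor reagent, given compound 30 min at room temperature. Luminescence read before and 20 min after 0.1 nM hNppA.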
3T3 cytotox – cytotoxic compounds in NIH 3T3 cells; NIH 3T3 viability, CellTiter-Glo ATP luminescence, 48-72 h; 94,000 compounds, 4.3% hits; Potency, µM (top dose mostly 96.7 µM), inactives show at the highest dose activity change, negative = cytotoxicity, usual class: inhibitors; also: nearly all actives have a fitted effect of over 55% in size
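Luminescent ATP readout (CellTiter-Glo, 10 min RT) after 48 or 72 hr compound exposure of NIH 3T3 cells seeded at 400 cells/well in 1536-well format; quantitative HTS.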
GPT2 inhibitor – GPT2 alanine aminotransferase inhibition; Q8TD30; Recombinant GPT2, coupled pyruvate oxidase/HRP Amplex Red fluorescence; Potency, µM (highest dose often 57.7 µM), for inactives: at the highest dose activity change, negative = inhibition, most hits filed as inhibitors; 100,000 compounds, 0.25% hits; AID 1671188; also: nearly all actives have a fitted effect of over 60% in size
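Inhibition is scored from Amplex Red fluorescence generated when pyruvate oxidase and HRP act on pyruvate released by GPT2. Reactions contain 10ng/uL enzyme, 250uM a-KG and 2mM L-alanine and run 30 min at room temperature.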
HEK293 tox – HEK 293 cell cytotoxicity. HEK 293 viability, ATP luminescence (CellTiter-Glo), 48-72 h. Potency, µM (highest dose often 115 µM), for the others: at the highest dose activity change, negative = cytotoxicity, hits mostly inhibitors. 94,000 compounds, 6.6% hits; also: nearly all actives have a fitted effect of over 60% in size
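Cells seeded first (HEK 293, 250 cells/well), then compound added by pintool. Incubation ran 48 or 72 hr at 37 degree Celsius. CellTiter-Glo was added and luminescence imaged after 10 min at room temperature.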
FLuc inh – blocks purified firefly luciferase enzyme activity; P08659; purified P. pyralis luciferase, luminescence, biochemical; Potency, µM (series often up to 115 µM), hits mostly inhibitors; 76,000 compounds, 2.5% hits; also: nearly all actives have a fitted effect of over 65% in size
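Cell-free enzyme assay, 10nM P. pyralis luciferase, luciferin and ATP each at 10uM. Inhibition profiled over a 6-point titration, read as luminescence.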
* = called active by the depositor; i = inactive; ? = inconclusive; · = no result shown; ! = a repeat was not active; [ ] = another dose, or the depositor's remark. Only some compounds are listed: those with a hit (about 10% of all), similar ones and a draw of the others. Unless noted, calls follow the shape of the dose curve; as a rule, active = well fitted curve in the direction sought with a large enough effect; inconclusive = small, poorly fitted or top-dose-only effect, or another doubt; inactive = no such curve, though single readings can be large; an effect the other way counts as inactive or inconclusive. % is scaled to controls: 0 for no effect and ±100 for the full control effect; potency is read from the fitted curve at half-maximal effect.

SMILES	NPR1 antag	3T3 cytotox	GPT2 inhibitor	HEK293 tox	FLuc inh
CC(C)c1noc(CC2CCN(C(=O)c3ccc(C(C)(C)C)cc3)CC2)n1	-3.7%	-26.7%	i	?	i
O=C(NC1CCN(Cc2cccc(-c3cccs3)c2)CC1)c1ccc(Cl)nc1	·	?	-3.5%	?	·
COc1cccc(CNc2ncnc3c2CN(c2ccc([N+](=O)[O-])cc2)C(=O)N(C)C3)c1	2.4%	-23.9%	i	0.4%	i
COc1ncc(CN2CCc3c(n(CCOc4ccccc4)n(-c4ccccc4)c3=O)C2)cn1	1.4%	?	-2.6%	i	i
COc1ccc(-n2cc(CN3CCN(C)C(C)C3)c(-c3cccc(F)c3)n2)cc1 (centres undefined)	-4.4%	31.6µM*	1.0%	35.5µM*	?
O=C(O)Cn1nc2c(cc1=O)CCCC2	1.2%	i	1.6%	-3.9%	i
O=C1CCC(CNC(=O)c2nc(-c3ccccc3)cc3[nH]ccc23)N1 (centres undefined)	-6.2%[70.6 µM]	?	-21.4%[88.5 µM]	-4.6%[172 µM]	i
COc1ncccc1-c1nc(-c2c(C)noc2C)cc2c1cc(C)n2CCN(C)C	2.9%[70.6 µM]	10µM*	4.4%[88.5 µM]	?	i
O=C(NCc1ccccc1Cl)C1CCCCN1Cc1ccc(-c2ccsc2)cc1 (centres undefined)	·	28.2µM*	-10.0%	35.5µM*	·
COc1ccc(CCN2Cc3cc(NC(=O)c4ccccc4OC)ccc3OCC2=O)cc1	-19.1%	?	-0.9%	?	i
CCNc1ccnc(N2CCN(Cc3cccc(OC)c3)C(CCO)C2)n1 (centres undefined)	-3.7%	-25.3%	-18.8%	?	?
COCc1nncn1C1CCN(S(=O)(=O)c2cccc(Cl)c2)CC1	-0.5%	-2.4%	i	1.4%	i
CCOc1ccc(NC(=O)c2cc3c(N4CCSCC4)nc(C)cn3n2)cc1	7.6%	-17.3%	3.7%	-10.3%	i
COc1ccccc1C(CC(=O)NCCc1ccccc1)c1c[nH]c2ccccc12 (centres undefined)	-5.0%	39.8µM*	i	?	?
O=C(NCc1cccc(C(F)(F)F)c1)C1CCCN(c2ccnc3ccnn23)C1 (centres undefined)	·	?	-6.0%	44.7µM*	·
CCOC(=O)c1cccc(NC(=O)N2CC[C@@H](CC(=O)O)[C@@H](CC)C2)c1	6.3%[70.6 µM]	-18.4%[174 µM]	-6.4%[88.5 µM]	-13.1%[172 µM]	i
Cc1c(CC(=O)NCC(F)(F)F)c2c(n1Cc1ccccc1F)CCCC2=O	-0.1%	-23.0%	-2.5%	-24.6%	i
O=c1ncn(CC2CC2)c2ccc(N3CCC(c4ccccc4)CC3)nc12	-1.9%[70.6 µM]	-22.5%[138 µM]	i	?	56.2µM*
Cn1ncc2c(C(=O)Nc3ccccc3F)cc(-c3ccccc3F)nc21	·	-20.9%	·	?	·
COc1ccc(C(=O)NC2CCCN(Cc3ccc(-c4cc(C)cc(C)c4)cc3)C2)cc1 (centres undefined)	·	-12.2%	2.6%	-17.1%	·
CC1(C)[C@H]2CC[C@@H](CNC(=O)c3ccccc3)[C@@H]1C2	0.9%[70.6 µM]	?	4.0%[88.5 µM]	?	i
Cc1cn2nc(C(=O)N3CCCC3)cc2c(=O)[nH]1	9.9%	i	1.0%	1.7%	i
COc1cccc(N2CC(C(=O)NCCSC)NC2=O)c1 (centres undefined)	8.7%[70.6 µM]	-3.6%[138 µM]	-5.9%[88.5 µM]	-3.6%[172 µM]	i
Cc1cccnc1CN1CCN(CC2(O)CCNC2)CC1 (centres undefined)	-0.2%	-12.5%	?	-1.5%	i
Cn1ncc2c(C(=O)N3CCN(Cc4ccccc4)CC3)cc(-c3ccccc3C(F)(F)F)nc21	·	?	·	44.7µM*	·
SMILES	NPR1 antag	3T3 cytotox	GPT2 inhibitor	HEK293 tox	FLuc inh
COCC(=O)N[C@@H]1CN(S(=O)(=O)c2cn(C)cn2)CC[C@@H]1c1nc(C)no1	-0.1%	i	-7.2%	-7.8%	i
Cc1ccccc1CC(=O)N1CCCC(c2noc(COc3ccccc3)n2)C1 (centres undefined)	-15.1%	?	-7.4%	44.7µM*	i
Cc1nn(-c2ccc(F)cc2)c(Oc2ccc(F)cc2F)c1CCC(=O)NC(C)C	-5.6%	?	-13.6%	?	i
CN(C)c1ccc2ncc(Nc3ccccc3-c3ccccc3)n2n1	-6.0%[70.6 µM]	28.2µM*	i	63.1µM*	?
COc1ccc(NC(=O)NC[C@H]2O[C@H](Cc3cc(-c4cccc(O)c4)on3)CC[C@@H]2O)cc1	11.2µM*	-16.8%	i	-16.4%	?
COc1ccc(-c2cc(N3CCCC(NC(=O)c4cccc(C)c4)C3)n[nH]2)cc1 (centres undefined)	-15.8%	?	?	44.7µM*	10µM*
CCC1Oc2ccc(NC(=O)Cc3ccc(F)cc3)cc2CN(Cc2ccc(Cl)cc2)C1=O (centres undefined)	-19.0%	10µM*	4.4%	?	i
O=C1NCN(Cc2ccc(Cl)cc2)C12CCN(Cc1cccnc1)CC2	18.0%	?	4.9%	?	i
COc1ccc(NC(=O)c2cnc3c(c2)N(C(=O)Cc2cccc(C(F)(F)F)c2)CCC3)cc1OC	0.1%	?	-2.3%	?	i
O=C(C1CCCN(Cc2cccc(-c3ccsc3)c2)C1)N1CCC(Cc2ccccc2)CC1 (centres undefined)	·	?	-3.7%	39.8µM*	·
COc1cccc(-c2ccccc2NC(=O)C2CCN(c3nccnc3C)CC2)c1	?	22.4µM*	-15.2%	?	i
COc1ccc(C(=O)N2CCN(C(=O)c3ccccc3)[C@H](C(=O)N[C@H]3CCCNC3=O)C2)cc1	7.2%	-3.5%	i	-6.9%	i
O=C(Nc1ccccc1F)N1CC(Oc2ccc(-c3nc(-c4ccccc4)no3)cc2)C1	-17.9%	-0.6%	i	-10.5%	?
CCc1ccccc1NC(=O)N1c2ccccc2CC1c1nc(C2CC2)no1 (centres undefined)	2.8%	?	i	?	i
COc1ccc(NC(=O)Cn2c(-c3ccccc3)nc(C)c(CCO)c2=O)cc1Cl	-24.3%	?	i	25.1µM*	i
